Assay results taken from article PMC5540273 (PLoS ONE, 2017).

Legend:
Conditions in all cases: concentration: 1 μM, replicates: in singlicate; n = 1
[1] = system: NEK3
[2] = system: NEK4
[3] = system: NEK5
[4] = system: NEK6
[5] = system: NEK7
[6] = system: NEK9
[7] = system: T1, NIK
T1 construct: gene MAP3K14

[8] = system: T2, NIM1
T2 construct: gene MGC42105

[9] = system: NLK
[10] = system: T3, OSR1
T3 construct: gene OXSR1

[11] = system: PAK1
[12] = system: PAK2
[13] = system: PAK3
[14] = system: PAK4
[15] = system: PAK6
[16] = system: PAK7
[17] = system: T4, PCTK1
T4 construct: gene CDK16

[18] = system: T5, PCTK2
T5 construct: gene CDK17

[19] = system: T6, PCTK3
T6 construct: gene CDK18

[20] = system: PDGFRA
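Note: KINOMEscan kinase panel screen.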

Structure (SMILES) | %Inh [1] | %Inh [2] | %Inh [3] | %Inh [4] | %Inh [5] | %Inh [6] | %Inh [7] | %Inh [8] | %Inh [9] | %Inh [10] | %Inh [11] | %Inh [12] | %Inh [13] | %Inh [14] | %Inh [15] | %Inh [16] | %Inh [17] | %Inh [18] | %Inh [19] | %Inh [20]
COc1cc2ncnc(Nc3ccc(OCc4ccccc4Br)c(Cl)c3)c2cc1OC.Cl [GI261590] | 12% | 0% | 14% | 0% | 0% | 0% | 20% | 22% | 26% | 0% | 14% | 22% | 38% | 0% | 0% | 5% | 0% | 0% | 0% | 0%
Fc1cccc(COc2ccc(Nc3ncnc4sc(-c5ccc[nH]5)cc34)cc2Cl)c1 [GW707818] | 1% | 0% | 31% | 0% | 0% | 17% | 0% | 14% | 23% | 0% | 6% | 5% | 0% | 6% | 11% | 12% | 0% | 22% | 0% | 0%
Cl.Fc1ccccc1COc1ccc(Nc2ncnc3ccc(-c4nnc(C(F)(F)F)o4)cc23)cc1Cl [GW424170] | 0% | 0% | 4% | 0% | 0% | 0% | 10% | 0% | 0% | 0% | 0% | 0% | 0% | 0% | 0% | 10% | 0% | 0% | 17% | 0%
Cl.Cn1ccc(-c2cccc(Nc3ccnc4cc(-c5nccs5)ccc34)c2)n1 [GW525701] | 17% | 0% | 0% | 0% | 0% | 0% | 51% | 18% | 6% | 15% | 0% | 0% | 18% | 0% | 0% | 100% | 0% | 0% | 30% | 0%
Cl.Cl.c1ccc(-c2cc3ccncc3cc2OC2CCNCC2)cc1 [GSK1122999] | 0% | 2% | 22% | 0% | 4% | 28% | 3% | 12% | 15% | 8% | 15% | 31% | 47% | 0% | 0% | 2% | 2% | 12% | 13% | 0%
C[C@H]1CC[C@@H](C(=O)Nc2ccccc2)CN1c1cc(-c2ccc3c(N)n[nH]c3c2)nc(N)n1 [GSK2283293] | 1% | 1% | 0% | 0% | 0% | 7% | 0% | 12% | 0% | 11% | 0% | 3% | 0% | 0% | 0% | 0% | 0% | 0% | 12% | 0%
Cl.c1ccc(Cn2ccc3cc(Nc4ncnc5ccccc45)ccc32)cc1 [GW275568] | 12% | 5% | 28% | 0% | 9% | 24% | 0% | 10% | 20% | 1% | 12% | 13% | 0% | 9% | 8% | 35% | 0% | 16% | 18% | 2%
CS(=O)(=O)CCNCc1ccc(-c2ccc3ncnc(Nc4ccc(OCc5ccccc5)c(Cl)c4)c3c2)o1.Cl [GW574783] | 0% | 5% | 0% | 0% | 0% | 0% | 100% | 0% | 12% | 0% | 0% | 0% | 7% | 0% | 0% | 0% | 0% | 0% | 0% | 0%
N#Cc1ccc(Oc2ccc(Nc3ncnc4cc[nH]c34)cc2Cl)cc1 | 26% | 0% | 0% | 0% | 13% | 2% | 0% | 30% | 17% | 4% | 35% | 45% | 24% | 19% | 27% | 15% | 0% | 13% | 20% | 25%
O=C(c1ccc(-c2cc(-c3c[nH]nc3-c3ccccn3)ccn2)cc1)N1CCCC1 [GW792479] | 35% | 0% | 0% | 28% | 0% | 0% | 0% | 4% | 0% | 0% | 8% | 0% | 0% | 16% | 9% | 0% | 0% | 0% | 3% | 0%
Fc1cccc(COc2ccc(Nc3ncnc4cc[nH]c34)cc2Cl)c1 | 12% | 3% | 16% | 11% | 9% | 10% | 9% | 48% | 0% | 21% | 30% | 35% | 10% | 26% | 0% | 22% | 5% | 48% | 10% | 22%
CN1c2ccc(-c3ccc(C(=O)NCCO)cc3)cc2-c2[nH]ncc2S1(=O)=O | 45% | 0% | 0% | 0% | 0% | 8% | 37% | 0% | 0% | 0% | 12% | 32% | 20% | 35% | 7% | 16% | 0% | 28% | 0% | 35%
Cl.O=S(=O)(c1cccc(F)c1)c1ccc(Nc2ncnc3cc(Br)sc23)cc1Cl [GSK306886] | 0% | 0% | 59% | 0% | 0% | 23% | 4% | 0% | 44% | 0% | 1% | 0% | 0% | 1% | 1% | 9% | 4% | 10% | 11% | 0%
CCCc1ccc(S(=O)(=O)NC2CCN(c3ccnc(Nc4ccc(OC)cc4)n3)C2)cc1 (stereo not drawn) [GSK1379737] | 1% | 10% | 15% | 39% | 0% | 0% | 43% | 30% | 0% | 100% | 11% | 9% | 100% | 0% | 0% | 0% | 0% | 0% | 0% | 0%
Nc1nccc2scc(-c3ccc4c(c3)CCN4C(=O)Cc3cc(F)ccc3F)c12 [GSK2587663] | 0% | 9% | 6% | 0% | 0% | 4% | 0% | 18% | 2% | 5% | 1% | 0% | 19% | 0% | 0% | 0% | 0% | 0% | 20% | 0%
COc1ccc(Nc2nccc(N3CCC(NC(=O)c4cccc(NC(C)=O)c4)C3)n2)cc1 (stereo not drawn) [GSK1379732] | 11% | 0% | 25% | 0% | 0% | 13% | 28% | 47% | 12% | 7% | 0% | 0% | 0% | 0% | 0% | 6% | 0% | 10% | 1% | 0%
C[C@@H]1CCN(C(=O)CO)C[C@@H]1N(C)c1ncnc2[nH]ccc12 | 38% | 0% | 1% | 0% | 0% | 0% | 0% | 0% | 100% | 0% | 0% | 0% | 0% | 0% | 0% | 2% | 0% | 0% | 4% | 0%
NC(=O)c1sc(-n2cnc3ccccc32)cc1OCc1ccccc1F [GSK1024306] | 0% | 0% | 0% | 0% | 0% | 0% | 0% | 20% | 1% | 1% | 14% | 16% | 0% | 0% | 0% | 4% | 0% | 0% | 1% | 0%
CCn1c(-c2ccncc2)nc2cnccc21 [SB-735216] | 14% | 8% | 0% | 6% | 6% | 0% | 15% | 25% | 4% | 15% | 0% | 47% | 0% | 0% | 0% | 0% | 0% | 0% | 0% | 13%
Clc1cccc(-c2nc(Nc3ccncc3)c3ccccc3n2)c1 [GW873004] | 36% | 0% | 23% | 14% | 0% | 3% | 0% | 0% | 30% | 0% | 0% | 0% | 37% | 16% | 0% | 0% | 0% | 0% | 0% | 0%
CCc1nc(-c2cccc(C)c2)c(-c2ccnc(NC(=O)c3ccccc3)c2)s1 | 27% | 0% | 2% | 28% | 16% | 13% | 22% | 11% | 23% | 10% | 0% | 0% | 2% | 0% | 3% | 0% | 24% | 7% | 1% | 0%
